# Measured values from the supplement of paper PMC8728848.
# The full list was thinned out, with the strongest signals kept by preference.
# Legend:
# Assay in all cases: glycan array binding signal (z-score within array); higher = stronger binding
# Conditions in all cases: glycan notation: IUPAC condensed, linker removed
# [1] = target: Gal3S(b1-3)[Fuc(a1-4)]GlcNAc
# Method in brief: (§1)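 Negative Z-scores can be read as non-binding. The Z-score is calculated within each array and then averaged across arrays of one protein sequence at different concentrations or buffers and across linkers. Arrays, 3228 in all, were curated from the Consortium for Functional Glycomics database and kept only where the protein sequence was available.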
# [2] = target: GalNAc(b1-4)GlcNAc(b1-3)GalNAc(b1-4)GlcNAc
# Method in brief: as §1
# [3] = target: Glc(a1-4)Glc(a1-4)Glc(a1-4)Glc
# Method in brief: as §1
# GlcA(b1-6)Gal = target: GlcA(b1-6)Gal
# Method in brief: as §1
# [4] = target: GlcNAc(a1-4)Gal(b1-4)GlcNAc(b1-3)Gal(b1-4)Glc
# Method in brief: as §1
# [5] = target: GlcNAc(a1-4)Gal(b1-4)GlcNAc(b1-3)Gal(b1-4)[Fuc(a1-3)]GlcNAc(b1-3)Gal(b1-4)[Fuc(a1-3)]GlcNAc
# Method in brief: as §1
# [6] = target: GlcNAc(b1-2)[GlcNAc(b1-6)]Man(a1-6)[GlcNAc(b1-2)Man(a1-3)]Man(b1-4)GlcNAc(b1-4)[Fuc(a1-6)]GlcNAc
# Method in brief: as §1
# [7] = target: GlcNAc(b1-3)Gal(b1-4)GlcNAc(b1-3)Gal(b1-4)GlcNAc(b1-2)[GlcNAc(b1-3)Gal(b1-4)GlcNAc(b1-3)Gal(b1-4)GlcNAc(b1-6)]Man(a1-6)[GlcNAc(b1-3)Gal(b1-4)GlcNAc(b1-3)Gal(b1-4)GlcNAc(b1-2)Man(a1-3)]Man(b1-4)GlcNAc(b1-4)[Fuc(a1-6)]GlcNAc
# Method in brief: as §1
# [8] = target: GlcNAc(b1-3)Gal(b1-4)GlcNAc(b1-6)[GlcNAc(b1-3)Gal(b1-3)]GalNAc
# Method in brief: as §1
# GlcNAc(b1-6)GalNAc = target: GlcNAc(b1-6)GalNAc
# Method in brief: as §1
# Kdn(a2-3)Gal(b1-4)GlcNAc = target: Kdn(a2-3)Gal(b1-4)GlcNAc
# Method in brief: as §1
# [9] = target: Neu5Ac(a2-3)Gal(b1-3)GalNAc(b1-4)[Neu5Ac(a2-8)Neu5Ac(a2-3)]Gal(b1-4)Glc
# Method in brief: as §1
# [10] = target: Neu5Ac(a2-3)Gal(b1-3)[GlcNAc(b1-6)]GalNAc
# Method in brief: as §1
# [11] = target: Neu5Ac(a2-3)Gal(b1-4)GlcNAc(b1-2)[Neu5Ac(a2-3)Gal(b1-4)GlcNAc(b1-4)]Man(a1-3)[GlcNAc(b1-4)][Neu5Ac(a2-3)Gal(b1-4)GlcNAc(b1-4)Man(a1-6)]Man(b1-4)GlcNAc(b1-4)GlcNAc
# Method in brief: as §1
# [12] = target: Neu5Ac(a2-3)Gal(b1-4)GlcNAc(b1-3)Gal(b1-4)GlcNAc(b1-3)Gal(b1-4)GlcNAc(b1-2)Man(a1-3)[Neu5Ac(a2-3)Gal(b1-4)GlcNAc(b1-3)Gal(b1-4)GlcNAc(b1-3)Gal(b1-4)GlcNAc(b1-2)Man(a1-6)]GalNAc
# Method in brief: as §1
# [13] = target: Neu5Ac(a2-3)Gal(b1-4)GlcNAc(b1-6)GalNAc
# Method in brief: as §1
# [14] = target: Neu5Ac(a2-3)Gal(b1-4)[Fuc(a1-3)]GlcNAc
# Method in brief: as §1
# [15] = target: Neu5Ac(a2-3)Gal6S(b1-4)GlcNAc
# Method in brief: as §1
# [16] = target: Neu5Ac(a2-3)[GalNAc(b1-4)]Gal(b1-4)Glc
# Method in brief: as §1
# [17] = target: Neu5Ac(a2-6)Gal(b1-4)GlcNAc(b1-2)Man(a1-3)[Man(a1-6)]Man(b1-4)GlcNAc(b1-4)GlcNAc
# Method in brief: as §1
# [18] = target: Neu5Ac(a2-6)Gal(b1-4)GlcNAc(b1-2)Man(a1-3)[Neu5Ac(a2-3)Gal(b1-4)GlcNAc(b1-2)Man(a1-6)]Man(b1-4)GlcNAc(b1-4)GlcNAc
# Method in brief: as §1
# [19] = target: Neu5Ac(a2-6)Gal(b1-4)GlcNAc(b1-3)Gal(b1-4)GlcNAc(b1-3)Gal(b1-4)GlcNAc
# Method in brief: as §1
# [20] = target: Neu5Gc(a2-3)Gal(b1-4)GlcNAc
# Method in brief: as §1
binder,measurement,setting,value
GS14009A-pdi-495-27-495 (Parabacteroides distasonis) (protein) FEEVNTDPDSPTDVPTTNLLAYSLYYTSYRLYDRWFAMDEPMTFCGYASKMTYIDESRYNFRTGVQDTNWEYLYRILNNLKDIEKRATFNETPNMLNVSKVMQVHLMQVATDRWRDVPYTDAAKMTDGILQPKYDKQEDIYPGLLATLKEAADGFADGGSDDLGEGDLLFGGDIEKWQRYCNSMRLRLAMRISEVSPALAKETVEEVMGNPTKYPIMESNDDNAFFWWIGTDPNYYEPMADGYRTRKTEYCAADVIVDHMNTREDPRRSSYFQPTKESVEAGEPKYVGYTIGAKANAVASKYSIWGARFFTDLAGFSPYMRVAEPWFCVAEASMLGWNTGISAEDAYNKAVTYSMEENSVSAEDIADYLANAGKFTNDKKQIYYEEWVAMFKQGMEGWSLYRRTGVPDNLYPAPGRPANYSNHNVPPFRSPYPDKERNLNNANCAPFDAEVVDNLWGKQMWWDTRTGVH,glycan array binding signal (z-score),[1],0.01
same,glycan array binding signal (z-score),[2],-0.71
same,glycan array binding signal (z-score),[3],-0.358
same,glycan array binding signal (z-score),GlcA(b1-6)Gal,0.626
same,glycan array binding signal (z-score),[4],-0.147
same,glycan array binding signal (z-score),[5],1.93
same,glycan array binding signal (z-score),[6],-0.199
same,glycan array binding signal (z-score),[7],2.44
same,glycan array binding signal (z-score),[8],0.415
same,glycan array binding signal (z-score),GlcNAc(b1-6)GalNAc,0.174
same,glycan array binding signal (z-score),Kdn(a2-3)Gal(b1-4)GlcNAc,-0.615
same,glycan array binding signal (z-score),[9],-0.25
same,glycan array binding signal (z-score),[10],-0.177
same,glycan array binding signal (z-score),[11],0.12
same,glycan array binding signal (z-score),[12],1.45
same,glycan array binding signal (z-score),[13],-0.512
same,glycan array binding signal (z-score),[14],-0.201
same,glycan array binding signal (z-score),[15],-0.508
same,glycan array binding signal (z-score),[16],-0.129
same,glycan array binding signal (z-score),[17],-0.647
same,glycan array binding signal (z-score),[18],-0.631
same,glycan array binding signal (z-score),[19],-0.311
same,glycan array binding signal (z-score),[20],-0.276
